From PubChem BioAssay
This is a sample that favours compounds with a hit; in the whole collection about 5.7% have one here.
HepG2 viability: qHTS for Inhibitors of TGF-b: Cytotox Counterscreen; AID 588856, 2011; HepG2 CAGA-GFP viability, ATP luminescence, 18 h; Potency, µM (doses to about 46.1 µM), for inactives: at the highest dose activity change, negative = cytotoxicity, most hits filed as cytotoxic; 0.76% of 410,000 active; note: potency is the fitted concentration of half-maximal effect
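CellTiter-Glo luminescence gave cytotoxicity after 18 hours at 37 degrees C. The cells were HepG2 CAGA-GFP in 1% FBS DMEM, stimulated with 500 pg/mL TGF-beta after compound addition. %Activity was normalised to no-cell wells (complete cell-killing) and DMSO (no toxicity), and curves were fitted and classified.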
TGFb inhibitor: qHTS for Inhibitors of TGF-b | 1.2% of 410,000 active | Potency, µM (top dose mostly 46.1 µM), for the others: top-dose activity, negative = inhibition, usual class: inhibitors | AID 588855, 2011 | HepG2 CAGA-GFP TGF-b/SMAD3 reporter, GFP fluorescence, 18 h; TGF-beta stimulated, 500 pg/mL final; note: potency is the fitted concentration of half-maximal effect; % is set by controls: 0 for no effect and ±100 for the full control effect; nearly all actives have a fitted effect of over 65% in size
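First, reporter cells (HEPG2 CAGA-GFP) rested 2 h at 37 degrees C. Next, compounds were pinned in and TGF-beta added to 500 pg/mL final. After 18 h, GFP was imaged per cell and summed per well.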
ATXN2 expr inh: Primary qHTS for Inhibitors of ATXN expression. Potency, µM (top dose mostly 57 µM), inactives show at the highest dose activity change, negative = inhibition, hits mostly inhibitors. AID 1745845, 2022. HEK-293 ATXN2-luciferase reporter, luminescence, 24 h. 0.72% of 360,000 active; note: potency is the fitted concentration of half-maximal effect; % is set by controls: 0 for no effect and ±100 for the full control effect; nearly all actives have a fitted effect of over 55% in size
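ATXN2-luciferase reporter cells (luciferase flanked by upstream and downstream ATXN2 gene portions) were treated 24 h at 37 °C with compounds at up to 57 uM. SteadyGlo luminescence gave expression; GF-AFC fluorescence gave viability.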
IL1B secr inh: qHTS for Inhibitors of Inflammasome Signaling: IL-1-beta AlphaLISA Primary Screen. 4.7% of 360,000 active. AID 743279, 2014. THP-1 LPS/ATP IL-1B secretion, AlphaLISA, 16 h; hits give low values. activity change, % at 57.5 µM; in the data active = activity change below about -50%; inconclusive = mostly about -30% to -49%; note: % is set by controls: 0 for no effect and ±100 for the full control effect
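Secreted IL-1B measured by AlphaLISA bead assay after 16 h compound exposure of THP-1 cells; compounds (final up to 57.5 uM) added 1 h before LPS (250 ng/mL) and ATP (1.25 mM) stimulation; lower signal means less secretion.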
ATXN viability: Viability Counterscreen for Primary qHTS for Inhibitors of ATXN expression. S2 cells (HEK-293 line with an ATXN2-luciferase reporter) viability, CellTiter-Fluor protease fluorescence, 24 h. Potency, µM (highest dose often 56.7 µM), usual class: cytotoxic. 0.49% of 400,000 active; note: potency is the fitted concentration of half-maximal effect; nearly all actives have a fitted effect of over 40% in size
The depositor's hits bear a star; i = inactive; ? = inconclusive; . = no result shown. Unless noted, calls come from the whole dose curve; as a rule, active = well fitted curve in the direction sought with a large enough effect; inconclusive = small, poorly fitted or top-dose-only effect, or another doubt; inactive = no such curve, though single readings can be large; an effect the other way counts as inactive or inconclusive.

SMILES	HepG2 viability	TGFb inhibitor	ATXN2 expr inh	IL1B secr inh	ATXN viability
OCC1(Cc2ccccc2)CCCN(Cc2c[nH]c3ccccc23)C1 (stereo unspecified)	-41.0%	-0.2%	-18.1%	-64.9*	i
O=C(NCC1(N2CCOCC2)CCCC1)c1cnn(-c2nccc(-c3cccs3)n2)c1C1CC1	.	.	.	.	i
Cc1cc(=O)n2nc(N(C)CC(=O)NCc3ccccc3C)sc2n1	0.6%	1.8%	7.2%	.	i
Cc1cc(/C=C(/C#N)C(=O)Nc2ccccc2)c(C)n1-c1cccnc1	-4.4%	0.0%	40.1%	-59.5*	i
Cc1cccc(-c2nc(S(=O)(=O)c3ccc(Cl)cc3)c(N3CCCCCC3)o2)c1	0.3%	-4.5%	2.0%	.	?
COc1cccc(N=Nc2ccc(O)c3ncccc23)c1	-8.6%	?	?	14.1	15.8µM*
CCCCCCC(=O)N(O)C1CC(=O)N(c2ccc(Br)cc2)C1=O (stereo unspecified)	-21.2%	?	-21.5%	-81.7*	i
O=[N+]([O-])c1cnc2ccccc2c1	-47.8%	1.9%	-9.5%	18.9	i
O=C(COc1ccccc1C(=O)Nc1cccnc1)Nc1ccc(Br)cc1	3.7%	3.0%	.	.	.
N#Cc1ccc(OCC(O)CN2CCN(c3ncc(C(F)(F)F)cc3Cl)CC2)cc1 (stereo unspecified)	-25.1%	?	?	-65.1*	i
CCCCCC(=O)Nc1cccc(-c2nc3ncccc3o2)c1	-18.0%	-26.6%	-10.6%	-99.0*	i
Cn1c2ccccc2c2c(C(=O)N3CCN(c4ccccn4)CC3)cn(C3CCCC3)c(=O)c21	-15.4%	11.6%	-10.3%	-58.6*	?
Nc1nn(-c2ccccc2)c(N)c1N=Nc1ccccc1	2.0%	?	74.7%	15.1	i
Cc1c(NC(=O)/C(C#N)=C/c2ccc(-c3cc(Cl)ccc3Cl)o2)c(=O)n(-c2ccccc2)n1C	-14.9%	?	?	0.0	?
COc1cc2c(NC3CCN(C)CC3)nc(N3CCCCC3)nc2cc1OCCOCCN1CCCC1	-1.5%	?	.	.	.
O=C(N/N=C/c1ccc[nH]1)c1ccccc1OCc1ccccc1Cl	-0.2%	-27.4%	24.2%	-90.2*	i
COc1ccc(NC(=O)CN(C)C(=O)c2cn(-c3ccccc3)nc2-c2ccc(Cl)cc2)cc1	-8.4%	?	?	-59.9*	?
CCOc1ccc(-c2n[nH]c(C)c2Oc2ccc(OC)cc2)c(O)c1	12.6µM*	?	-21.2%	-27.6	i
Cc1cc(-c2csc(Nc3ccccn3)n2)ccc1F	-19.7%	?	96.9%	-57.6*	i
COc1ccc(CCNc2nc(-c3ccc(OC)c(OC)c3)cc(C(F)(F)F)n2)cc1OC	-21.3%	?	?	.	?
COc1ccc(/C=C2/C(=O)ON=C2C)cc1Br	-10.5%	1.0%	-15.6%	-88.0*	.
CC(C)CC(=O)Nc1ccc2c(c1)OCO2	6.7%	1.4%	1.1%	-11.7	i
Cc1ccc(SCCC(=O)Nc2ccc(Br)c(C)c2)cc1	-26.6%	?	-5.6%	-107.6*	i
CCc1c(-c2ccccc2)nc2ccccc2c1C(=O)NCc1ccc(C)cc1	-24.4%	-25.5%	.	.	.
COc1cccc(-c2cccc(NC(=O)C3CCN(Cc4ccc(C)o4)CC3)c2)c1	3.6%	0.9%	-2.3%	-1.5	i
O=S(=O)(CCSc1ccccn1)c1nc2ccccc2s1	10µM*	8.91µM*	?	-106.4*	.
CC(C)C(c1nnnn1C(C)(C)C)N1CCOCC1 (stereo unspecified)	-4.5%	-3.2%	-28.2%	5.2	i
CCc1ccc(Sc2cc(C(=O)NCCCN3CCC(C)CC3)c3ccccc3n2)cc1	-90.1%	?	?	.	i
